{"source": "PubChem BioAssay (NCI)", "note": "About 83,000 compounds went through this panel and 20% of them were active in at least one assay; those are over-represented in the sample as a whole.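 In brief: 96-well plates, 48 h treatment, single concentration, percent growth endpoint.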 Activity calls are given as the source filed them. How the source made its calls: active means growth percent below 10; inactive means the rest."}
{"system": "MDA-MB-468 breast", "experiment": "NCI-60 one-dose screen, 48 h (100 = growth as untreated, 0 = no growth, -100 = all killed)", "details": "10 µM unless noted"}
{"compound": "O=C/C=C/c1ccco1", "growth": "106% (inactive)"}
{"compound": "CCCC(C)SP(=S)(SC(C)CCC)SC(C)CCC", "note": "(stereo not given)", "growth": "-25.4% (active)"}
{"compound": "Cc1cc(Br)c([N+](=O)[O-])cc1[N+](=O)[O-]", "growth": "58.4% (inactive)"}
{"compound": "CN(CCF)/N=N/c1nc[nH]c1C(N)=O", "growth": "26.7% (inactive)"}
{"compound": "CC[C@H](C)[C@H](NC(=O)C12CC(NC)(C1)C2)C(=O)N(C)[C@H](C[C@@H](OC(C)=O)c1nc(C(=O)N[C@@H](Cc2ccccc2)C[C@H](C)C(=O)OC)cs1)C(C)C", "growth": "-8.32% (active)"}
{"compound": "C=CCC1(CC)C(=O)NC(=S)NC1=O", "growth": "97.4% (inactive)"}
{"compound": "Cn1cccc1C1CC(=O)N(CCC[Se]C#N)C1=O", "note": "(stereo not given)", "growth": "13.6% (inactive)"}
{"compound": "COC(=O)[C@H](Cc1c[nH]c2ccccc12)NC(=O)[C@@H](OC)[C@@H]1Cc2cc3cc(OC4CC(OC5CC(O)C(O)C(C)O5)C(O)C(C)O4)c(C)c(O)c3c(O)c2C(=O)[C@H]1OC1CC(OC2CC(OC3CC(C)(O)C(O)C(C)O3)C(O)C(C)O2)C(O)C(C)O1", "note": "(stereo not given in full)", "growth": "-48.8% (active)"}
{"compound": "CN1C(=O)C(=Cc2cn(CCCCCCn3c4ccccc4c(=O)c4ccccc43)c3ccccc23)C(=O)N(C)C1=O", "growth": "81% (inactive)"}
{"compound": "COc1ccc(C(=O)c2cc(OC)c(OC)c(OC)c2)cc1OC(C)=O", "growth": "43.1% (inactive)"}
{"compound": "CC(=O)[O][Hg][c]1c(C)c(C)cc(C)c1C", "growth": "-79.4% (active)"}
{"compound": "CCn1c2ccccc2c2cc(C(=O)c3cccc4c3CCCN4)ccc21", "growth": "96.4% (inactive)"}
{"compound": "O=C(Nc1ccncc1F)c1cn(CC2CC2)c2ccccc12", "growth": "107% (inactive)"}
{"compound": "CC(Oc1ccc(-c2ccccc2)cc1)C(=O)O", "note": "(stereo not given)", "growth": "94.4% (inactive)"}
{"compound": "COC(C(=O)[C@@H](O)[C@@H](C)O)[C@@H]1Cc2cc3cc(O[C@H]4C[C@@H](O[C@H]5C[C@@H](O)[C@H](O)C(C)O5)[C@H](O)C(C)O4)c(C)c(O)c3c(O)c2C(=O)[C@H]1O[C@H]1C[C@@H](O[C@H]2C[C@@H](O[C@H]3C[C@@H](O)[C@@H](O)C(C)O3)[C@@H](O)C(C)O2)[C@H](O)C(C)O1", "note": "(stereo not given in full)", "growth": "-41.2% (active)"}
{"compound": "Nc1nnnc2nc[nH]c12", "growth": "-11.9% (active)"}
{"compound": "Cc1c(C)c(N)c(C)c(C)c1N", "growth": "61.7% (inactive)"}
{"compound": "C[C@]12CCc3sc(-c4ccccc4O)nc3C1=CC[C@@H]1[C@@H]2CC[C@]2(C)C(=O)CC[C@@H]12", "growth": "106% (inactive)"}
{"compound": "COc1ccc(-n2c(C)nc3cc(OC)c(OC)cc3c2=O)cc1OC", "growth": "114% (inactive)"}
{"compound": "ClCCN(CCCl)c1ccc(/C=C\\c2ccnc3ccccc23)cc1", "growth": "46.1% (inactive)"}
{"compound": "O=C(c1ccccc1O)c1[nH]c(Cl)c(Cl)c1-n1c(C(=O)c2ccccc2O)cc(Cl)c1Cl", "growth": "-13.8% (active)"}
{"compound": "COc1ccc2c(c1)c(-c1nc(-c3cn(C)c4ncccc34)cs1)cn2CCCCN1CCOCC1", "growth": "35% (inactive)"}
{"compound": "C=CC(O)CN1CC1CC", "note": "(stereo not given)", "growth": "105% (inactive)"}
{"compound": "COc1ccc(S(=O)(=O)Nc2c(/C=C\\c3cc(OC)c(OC)c(OC)c3)ccc(OC)c2O)cc1OC", "growth": "14.1% (inactive)"}
{"compound": "CC[C@H](C)[C@H](NC(=O)[C@H]1CCCCN1C)C(=O)N(C)[C@H](C[C@@H](OC(C)=O)c1cccc(C(=O)N[C@@H](Cc2ccccc2)C[C@H](C)C(=O)OC)n1)C(C)C", "growth": "40.9% (inactive)"}
{"compound": "Nc1ccc(OCCNS(=O)(=O)c2cccc(S(=O)(=O)F)c2)c(Cl)c1", "growth": "94.6% (inactive)"}
{"compound": "C[C@@H]1CCC/C=C/[C@H]2C[C@@H](O)C[C@@H]2[C@@H](O)/C=C/C(=O)O1", "growth": "-21.4% (active)"}
{"compound": "C=CCc1ccc(OC(=O)Cc2ccccc2)c(OC)c1", "growth": "100% (inactive)"}
{"compound": "NC(Cc1ccc(O)cc1)C(=O)N/N=C/c1ccc(N(CCCl)CCCl)cc1", "note": "(stereo not given)", "growth": "19.7% (inactive)"}
{"compound": "C=CC[PH+](c1ccccc1)c1ccccc1.C=CC[PH+](c1ccccc1)c1ccccc1.[Pt+2].[S-]c1nc2ccccc2[nH]1.[S-]c1nc2ccccc2[nH]1", "growth": "-14% (active)"}
{"compound": "COc1cc2c(O[C@@H]3OC[C@H](OC(C)=O)[C@H](OC(C)=O)[C@H]3O)c3c(c(-c4ccc5c(c4)OCO5)c2cc1OC)C(=O)OC3", "growth": "55.4% (inactive)"}
{"compound": "ClCc1ccc(Cl)c(Cl)c1", "growth": "90.7% (inactive)"}
{"compound": "CC1(C)N=C(N)N=C(N)N1c1ccc(OCCCCNC(=O)Nc2cccc(S(=O)(=O)F)c2)c(Cl)c1", "growth": "40.9% (inactive)"}
{"compound": "[Cl][Hg][c]1ccc(Cl)s1", "growth": "-61% (active)"}
{"compound": "CCC[CH2][Sn]([CH2]CCC)([CH2]CCC)[O]C(=O)CC", "growth": "-88% (active)"}
{"compound": "CC(=O)C1CCC2C3CC=C4CC(OC(=O)Cc5ccc(N(CCCl)CCCl)cc5)CCC4(C)C3CCC12C", "note": "(stereo not given)", "growth": "94.7% (inactive)"}
{"compound": "Oc1ccccc1OB(Oc1ccccc1O)N(CCCl)CCCl", "growth": "84% (inactive)"}
{"compound": "O=C(N/N=C\\c1ccc(N(CCCl)CCCl)cc1Cl)c1cccnc1", "growth": "-69.6% (active)"}
{"compound": "C=CCN1C(=O)C(CC)(CCC(C)C)C(=O)NC1=S", "note": "(stereo not given)", "growth": "102% (inactive)"}
{"compound": "O=[N+]([O-])CC(O)C(Cl)(Cl)Cl", "note": "(stereo not given)", "growth": "102% (inactive)"}
